Only some compounds are listed: those with a hit (about 22% of all), similar ones and a draw of the others.
E-sel TNF inh: TNF alpha driven E-selectin expression inhibition | HUVEC TNFa-induced E-selectin immunofluorescence, high content | inhibition, % at 2 µM | 120,000 tested, 0.71% active | AID 1246;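 active = inhibition above the batch mean plus 3 SD, and confirmed as a hit on visual image review, cut at about 43% in these data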;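 note: 0% = TNF-stimulated DMSO wells and 100% = unstimulated control wells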
CYP2C19 inhib: human CYP2C19 inhibition; 96,000 tested, 21% active; inhibition, % at 5 µM; CYP2C19 Supersomes, luciferin-H EGE luminescence, 30 min;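 active = CYP2C19 inhibition above a set limit at 5 µM in the primary screen, cut at about 50% in these data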;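 note: plate controls were negative control wells for no effect and 2.5 mM tranylcypromine positive control for full effect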
CYP2C9 act: CYP2C9 (human) activation | activation factor at 5 µM | recombinant CYP2C9, luciferin-H conversion, luminescence; stronger effect = higher value; factor 1 = untreated enzyme, 0 = blocked | AID 1024 | P11712 | 96,000 tested, 1.4% active;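 active = activation factor of 2 or more for CYP2C9 at a 5 µM dose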;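 note: 0 = sulfaphenazole-blocked wells and 1 = vehicle-only wells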
Target sequence (P11712 whole entry, looked up): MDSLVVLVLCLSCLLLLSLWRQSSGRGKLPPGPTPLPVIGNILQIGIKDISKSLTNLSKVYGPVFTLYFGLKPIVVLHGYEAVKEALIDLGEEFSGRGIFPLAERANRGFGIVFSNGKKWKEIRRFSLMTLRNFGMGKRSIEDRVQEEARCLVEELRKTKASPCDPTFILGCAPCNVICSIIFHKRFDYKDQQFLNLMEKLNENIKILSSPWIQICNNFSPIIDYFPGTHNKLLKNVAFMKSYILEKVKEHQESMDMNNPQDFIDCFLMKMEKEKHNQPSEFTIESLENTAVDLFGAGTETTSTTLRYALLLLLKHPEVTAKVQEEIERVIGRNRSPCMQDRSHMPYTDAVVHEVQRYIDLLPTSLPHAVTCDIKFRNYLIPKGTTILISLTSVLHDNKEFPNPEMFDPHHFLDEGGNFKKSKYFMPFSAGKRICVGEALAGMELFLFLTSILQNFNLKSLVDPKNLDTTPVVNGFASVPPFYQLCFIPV
CYP2C9 inh: inhibitors of human CYP2C9 | P11712 | CYP2C9 Supersomes, luciferin-H conversion, luminescence | inhibition, % at 5 µM | 96,000 tested, 20% active;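 active = blocking of liver enzyme CYP2C9 beyond about 50% at 5 µM, limit read from the data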
cytoskel mod: alters cytoskeleton assembly in HUVEC cells | inhibition, % at 2 µM | AID 836 | HUVEC TNFa F-actin phalloidin imaging, high content | 91,000 tested, 0.18% active;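 active = inhibition above the batch mean plus 3 SD and confirmed as a hit by visual image inspection, cut at about 30% in these data, passing the limit was not always enough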
CYP2C19 act: cytochrome P450 2C19 (human) activation; recombinant CYP2C19, luciferin-H EGE luminescence; stronger effect = higher value; 0 = fully inhibited enzyme, 1 = untreated enzyme; P33261; activation factor at 5 µM; 96,000 tested, under 10 active;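 active = activation factor of at least 2 at 5 µM in the primary screen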;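 note: 0 = wells with 2.5 mM tranylcypromine and 1 = vehicle-only wells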
Starred values were filed as active, the others as inactive; x = not tested or not shown.

SMILES	E-sel TNF inh	CYP2C19 inhib	CYP2C9 act	CYP2C9 inh	cytoskel mod	CYP2C19 act
C=C(C)c1cccc(C(C)(C)NC(=O)N2CCCC(C)C2)c1 (stereo not given)	2.1	x	x	x	7.3	x
CN=C1c2c(-c3ccccc3)c3cc(OC)ccc3n2CCN1C	4.0	4.9	1.1	-6.4	-12.0	1
COc1ccc(/C=C2/N=C(SC3CCOC3=O)N(c3cccc(OC)c3)C2=O)cc1 (stereo not given)	5.7	x	x	x	x	x
O=C(CN1CCN(S(=O)(=O)c2ccccc2)CC1)Nc1ccc(Cl)c(Cl)c1	9.6	77.1*	0.8	17.8	-2.4	0.2
CCOC(=O)c1ccc(NS(=O)(=O)c2cccc3nsnc23)cc1	-4.3	36.7	0.2	77.7*	-0.6	0.6
O=C(CCc1ccccc1)NC(=S)Nc1cccc(Br)c1	-8.2	x	x	x	x	x
CCOC(=O)C1=C(Cc2ccc(Cl)cc2)C(=O)c2ccccc2C1=O	12.6	99.5*	0.1	94.8*	x	0
COc1ccc(CCNC(=O)C/C(C)=N/NC(=O)c2ccc(N)cc2)cc1OC	x	7.7	1.1	-10.2	22.9	0.9
COC(=O)c1ccccc1OC(=O)c1cccnc1	-9.9	5.7	1	-2.7	-0.1	0.9
COc1ccccc1NC(=O)c1c(C)cc(=O)oc1C	x	-8.6	1	-3.7	-1.5	1.1
COC(=O)c1ccccc1NC(=O)CSc1nnc(-c2cccc(NC(C)=O)c2)n1C	4.2	94.1*	0.6	38.7	-1.7	0.1
COc1cc(NS(=O)(=O)c2ccc(NC(=O)COc3ccccc3C)cc2)nc(OC)n1	-8.3	19.9	0.1	90.6*	-17.4	0.8
Cc1ccc(Cc2cnc(NC(=O)/C(C#N)=C/c3ccc(-c4ccccc4[N+](=O)[O-])o3)s2)cc1	51.3*	9.2	0.5	54.5*	-8.9	0.9
Cc1ccc(NC(=O)c2cccc3c2-c2ccccc2C3=O)cc1C	-8.1	83.5*	0.3	68.4*	-1.3	0.2
CCC1Oc2ccc(C)cc2N(CC(=O)N(Cc2ccc(C)o2)C2CCCC2)C1=O (stereo not given)	5.3	x	x	x	-1.6	x
Cc1cccc(N2CCN(C(=O)n3ccnc3)CC2)c1C	-6.0	99.9*	0.1	85.6*	-56.8	0
Cc1cc(C)c(S(=O)(=O)NCCn2c(C)cc3ccccc32)c(C)c1	-11.7	72.9*	0.1	90.3*	0.6	0.3
Cc1cccc(C)c1N1CCN(c2ccc3nnc(C(F)(F)F)n3n2)CC1	8.9	63.5*	0.1	88.7*	1.3	0.4
Cc1cc2ccccc2cc1CN1CCOCC1	x	58.0*	1	-1.0	-2.4	0.4
CCCN1c2cccc3cccc(c23)S1(=O)=O	-16.9	89.9*	4.4*	-336.3	x	0.1
Cc1c(Cl)cccc1N=C(N)N=C(N)N	1.2	x	x	x	x	x
O=C(NCCN=C1NS(=O)(=O)c2ccccc21)c1ccc2nccnc2c1	-27.0	21.7	0.6	36.6	x	0.8
COc1cccc(OCCNC(=O)c2cccc(OC)c2)c1	-15.2	97.2*	1.2	-18.4	5.9	0
CSCC[C@@H](Nc1nc(-c2ccccc2)nc2c1oc1ccccc12)C(=O)O	-16.6	1.7	0.4	64.0*	-20.6	1
O=C(O)c1ccc(/C=N/Nc2ccc(F)cc2F)cc1	6.6	x	x	x	x	x
SMILES	E-sel TNF inh	CYP2C19 inhib	CYP2C9 act	CYP2C9 inh	cytoskel mod	CYP2C19 act
Cc1ccc2occ(CN3CCN(c4ccccc4)CC3)c(=O)c2c1	-17.7	81.8*	0.8	21.3	22.6	0.2
CCN(CC)C(=O)Oc1ccc(Cl)c2ccccc12	x	67.2*	1.5	-46.2	8.1	0.3
CCOC(=O)CNC(=O)Nc1cccc(Cl)c1C	-15.8	12.0	1.1	-15.0	-13.3	0.9
O=C(COC(=O)/C=C/c1ccccc1Cl)NCc1ccco1	17.1	x	x	x	x	x
Cc1ccc(CN(c2ccc(C(=O)NCc3ccccn3)cc2)S(C)(=O)=O)cc1	x	31.6	0.8	25.0	7.0	0.7
O=C(Nc1ncn[nH]1)c1ccc(Cl)c(S(=O)(=O)N2CCCCCC2)c1	-15.8	1.1	1	1.9	3.3	1
